# From PubChem BioAssay AID645 (SRMLSC, 2007)
# The campaign covered roughly 65,000 compounds. About 450 (0.69%) were called active. The entries come from a sample that favours actives as a whole. Unmarked numbers belong to inactive results.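 The calls were made as follows: active = HER2 level under 5% of the carrier-only control; inconclusive = no clear call, values can overlap the other calls; inactive = the rest.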
# Biological target: Receptor tyrosine-protein kinase erbB-2 (Homo sapiens) (UniProt P04626)
# Sequence (P04626 whole entry, looked up): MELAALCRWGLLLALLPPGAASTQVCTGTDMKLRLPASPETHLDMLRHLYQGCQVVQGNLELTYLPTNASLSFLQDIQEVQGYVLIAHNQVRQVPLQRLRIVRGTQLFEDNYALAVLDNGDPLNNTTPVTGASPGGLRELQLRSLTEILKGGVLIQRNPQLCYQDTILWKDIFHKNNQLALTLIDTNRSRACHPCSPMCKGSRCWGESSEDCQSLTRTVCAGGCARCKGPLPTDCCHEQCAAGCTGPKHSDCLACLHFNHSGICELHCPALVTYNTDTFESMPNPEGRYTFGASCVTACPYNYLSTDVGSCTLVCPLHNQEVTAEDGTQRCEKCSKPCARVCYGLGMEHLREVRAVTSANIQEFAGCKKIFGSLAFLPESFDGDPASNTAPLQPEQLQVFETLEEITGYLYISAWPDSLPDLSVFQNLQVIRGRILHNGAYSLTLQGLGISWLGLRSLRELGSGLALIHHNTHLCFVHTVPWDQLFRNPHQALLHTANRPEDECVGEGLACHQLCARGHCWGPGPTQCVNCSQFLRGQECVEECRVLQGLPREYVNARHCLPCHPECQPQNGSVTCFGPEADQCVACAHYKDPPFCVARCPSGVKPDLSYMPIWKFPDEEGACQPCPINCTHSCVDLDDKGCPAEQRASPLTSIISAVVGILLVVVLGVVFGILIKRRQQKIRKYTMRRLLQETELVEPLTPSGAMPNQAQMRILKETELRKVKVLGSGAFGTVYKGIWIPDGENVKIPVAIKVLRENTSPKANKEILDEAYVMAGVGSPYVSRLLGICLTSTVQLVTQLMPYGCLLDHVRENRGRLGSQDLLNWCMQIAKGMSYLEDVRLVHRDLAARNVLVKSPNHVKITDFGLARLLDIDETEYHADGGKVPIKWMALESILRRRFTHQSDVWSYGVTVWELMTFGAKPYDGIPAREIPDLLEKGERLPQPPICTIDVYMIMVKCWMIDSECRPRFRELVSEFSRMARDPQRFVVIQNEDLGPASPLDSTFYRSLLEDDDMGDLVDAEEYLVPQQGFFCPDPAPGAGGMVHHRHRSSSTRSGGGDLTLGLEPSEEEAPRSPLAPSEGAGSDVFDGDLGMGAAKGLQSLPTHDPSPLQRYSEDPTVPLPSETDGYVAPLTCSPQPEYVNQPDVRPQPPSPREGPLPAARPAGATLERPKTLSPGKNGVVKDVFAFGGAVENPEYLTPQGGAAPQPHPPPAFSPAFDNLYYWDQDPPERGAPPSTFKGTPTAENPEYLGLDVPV
# Assay: reducers of endogenous HER2 protein levels – SKBR-3 cells, AlphaScreen, 66K library, primary screen (AID 645);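 also: 100% = DMSO carrier and 0% = 500 nM PU-H71 HSP90 inhibitor; lower value means stronger loss of Her2 protein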
# Details: SKBR-3 HER2 protein level, 18-24 h, at 10 µM, active compounds read low
row,SMILES,HER2 level % of control
1,O=c1[nH]c(CSc2ncc(-c3ccc(F)cc3)n2Cc2ccco2)nc2ccccc12,-21.8% (active)
2,COc1ccc(-c2nnc(SC(=O)N3c4ccccc4Sc4ccccc43)o2)cc1,-15.7% (active)
3,CNC(=O)c1cc2c(ccc3ccccc32)oc1=N,74.1%
4,CCC1(C)N(O)C(C)(C)C(c2ccc(OC)cc2)=[N+]1[O-] (stereo unspecified),90.2%
5,O=C1CCc2cc(S(=O)(=O)N3CCC(C(=O)NCc4ccccc4Cl)CC3)ccc2N1,90.7%
6,Cc1ccc(S(=O)(=O)N2CCC(C(=O)N[C@@H](C)C(=O)NCc3ccccc3)CC2)cc1,102%
7,Brc1ccc(OCCn2ccnc2)cc1,109%
8,COc1ccc(C2C(C#N)=C(N)Oc3n[nH]c(C)c32)cc1CN1CCN(c2ccc(F)cc2)CC1 (stereo unspecified),117%
9,Cc1nc2ccc(S(=O)(=O)NC(C(=O)N3CCCCCC3)C(C)C)cc2s1 (stereo unspecified),82.8%
10,CC(C)CCNc1nc(N2CCCC2)c2c(c1C#N)CCN(C)C2,-0.705% (active)
11,Nc1cc(=O)nc(SCc2ccccc2)n1Cc1ccco1,77%
12,CN(C)CCNC(=O)C(C(=O)c1ccccc1)n1ccccc1=O (stereo unspecified),99.7%
13,C=CCn1c(N)c(S(=O)(=O)c2cccs2)c2nc3ccccc3nc21,86.9%
14,O=C(CSc1nnc(Cn2cnc3ccccc32)o1)c1ccccc1,107%
15,CCOC(=O)c1sc2nc(CSCC(=O)OCc3ccc(C(=O)OC)o3)[nH]c(=O)c2c1C,60.2%
16,CCS(=O)(=O)NCCc1ccc(OC)c(OC)c1,90.2%
17,COc1ccc(CC(=O)Nc2nc3n(n2)C(c2ccccc2)CC(=O)N3)cc1OC (stereo unspecified),104%
18,O=C(N1CCOCC1)N1CCOCC1,112%
19,O=C(C(NS(=O)(=O)c1cccc2nsnc12)c1ccccc1)N1CCN(c2ccccn2)CC1 (stereo unspecified),70.8%
20,Cc1nc(-c2ccc(NC(=O)c3cccs3)cc2)cs1,103%
21,CCCn1c(SCC(=O)c2ccc3c(c2)OCCO3)nnc1C(C)C,116%

row,SMILES,HER2 level % of control
1,C=C(C)COc1ccc(-c2n[nH]c(C)c2-c2ccccc2)c(O)c1,68.6%
2,Brc1cnc(N2CCCC2)nc1N1CCCCC1,69.2%
3,CCN1C(=O)/C(=C2\SC(N3CCCCC3)=NC2=O)c2ccccc21,121%
4,Cc1cc(C)c(C(=O)CN2C(=O)CCC2=O)cc1C,93.5%
5,COc1ccccc1-n1nnnc1S(=O)(=O)Cc1ccc(Cl)cc1,-1.27% (active)
6,CC(C)c1ccc(OCC(O)Cn2cnc3ccccc32)cc1 (stereo unspecified),83.1%
7,CCN(CC(=O)NCc1cccs1)c1nnnn1-c1ccccc1,-25.9% (active)
8,CC1CC(c2ccccc2)n2nc(NC(=O)c3cccs3)nc2N1 (stereo unspecified),89%
9,COc1ccc(N2C(=O)CN=C2Nc2cccc(C)c2C)cc1OC,70.2%
10,COc1ccccc1CNC(=O)Cn1cc2c(n1)CCCC2,95.6%
11,CC(C)C[C@H](NC(=O)[C@@H]1O[C@H]1C(=O)O)C(=O)NCCCCN=C(N)N,100%
12,COc1ccccc1NC(=O)C1=C(C)NC2=C(C(=O)CCC2)C1c1ccc(C)o1 (stereo unspecified),90.6%
13,O=C(O)CN(Cc1ccco1)S(=O)(=O)c1ccccc1,110%
14,O=C(Cn1c(-c2ccccn2)nc2ccccc21)NCCN1CCOCC1,79.8%
15,COc1ccc(CN2CN(C(C)C)CSC2=S)cc1,10.7%
16,Cc1cc(NC(=O)CCC(=O)N(c2cccc(F)c2)C(C(=O)NC2CCCC2)c2ccncc2)no1 (stereo unspecified),97%
17,CCOC(=O)Cc1c(C)nc2c(C#N)c(C)nn2c1C,92.6%
18,CCOC(=O)CNC(=O)CN1C(=O)CCSc2ccccc21,106%
19,CCOC(=O)N1CCC(NC(=O)c2cnn3ccccc23)CC1,106%
20,Fc1ccc2nc(-c3ccccc3)nc(SCc3nnc(-c4ccccc4)o3)c2c1,67.9%
21,c1cc(-n2cnnn2)ccc1NC1=NCCC1,92.1%

row,SMILES,HER2 level % of control
1,CC(=O)N1CCN(c2cccc(C)c2C)CC1,110%
2,CCC(c1nnnn1Cc1ccco1)N(Cc1cc2cc(OC)ccc2[nH]c1=O)C1CCCCC1 (stereo unspecified),1.98% (active)
3,Cc1ccc2c(CSc3nncs3)cc(=O)oc2c1,149%
4,CC1(C)CC(=O)NC=C(c2ccccc2)C1,-32.3% (active)
5,OC(COc1ccc2ccccc2c1)CN1CCOCC1 (stereo unspecified),113%
6,COC(=O)C1C(=O)c2c([nH]c(C(=O)OCCSC)c2C)CC1C (stereo unspecified),99.8%
7,CCc1nc2ccccc2n(CCOCCOCCn2c(=O)c(CC)nc3ccccc32)c1=O,91.8%
8,Cc1sc2c(c1C)c(=O)n(-c1ccccc1)c1nncn21,86.7%
9,COC(=O)Nc1c(C)n(C)n(-c2ccccc2)c1=O,89.1%
10,Cc1nc2sc(C(c3ccco3)N3CCOCC3)c(O)n2n1 (stereo unspecified),51%
11,CCc1c(O)nc(SCC(=O)N2CCCCC2)n(-c2ccccc2C)c1=O,114%
12,CCOC(=O)c1c(C)n(C)c2ccc(OC)c(NC(=O)CN3CCC4(CC3)OCCO4)c12,34.4%
13,COc1ccc(C(CNC(=O)c2cccnc2SC)N2CCOCC2)cc1 (stereo unspecified),106%
14,COc1ccc(NC(C)=O)cc1NC(=O)CN1CCN(C2c3ccccc3-c3ccccc32)CC1,71.4%
15,CC(C)Oc1ccc(C2NC(=O)NC2=O)cc1 (stereo unspecified),81.7%
16,O=c1ccn(Cc2ccccc2Cl)cc1,93.6%
17,CCC(c1nnnn1Cc1ccccc1)N(Cc1cc2cc(OC)ccc2[nH]c1=O)CC1CCCO1 (stereo unspecified),117%
18,Cc1cc(C(=O)Nc2c(C)n(C)n(-c3ccccc3)c2=O)cs1,91.6%
19,S=C1SCN(CCN2CCOCC2)CN1Cc1ccccc1,3.88% (active)
